Calls of active or inactive are those of the source. Rule for the calls: active = hit-call score of the fitted dose curve at least 0.9, where 1 is the maximum; inactive = score below 0.9.
Read-out: Pselectin, SELP (gene 6403)
Experiment: BSK_4H_Pselectin: BioMAP Diversity Plus: 4H Assay for Pselectin Biomarker Activity (AID 2283026)
Conditions: primary human endothelial cells (HUVEC); actives raise or lower the signal
How it was run: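 HUVEC, 24 h chemical exposure; P-selectin read by ELISA. Bidirectional curve fit vs DMSO baseline; gain or loss of signal scored.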

SMILES | AC50 | outcome
O=C1C(Cl)=C(Cl)C(=O)C(Cl)=C1Cl | 12.8 µM (active) | –
N#CCCCCC#N | – | inactive
CC(C)(c1cc(Cl)c(O)c(Cl)c1)c1cc(Cl)c(O)c(Cl)c1 | 27.8 µM (active) | –
COCC(=O)N(c1c(C)cccc1C)N1CCOC1=O | – | inactive
CC(C)CCCCCCCOP(=O)(Oc1ccccc1)Oc1ccccc1 | 15.1 µM (active) | –
C=CCN(CC=C)C(=O)C(Cl)Cl | – | inactive
c1ccc(Nc2ccc3ccccc3c2)cc1 | – | inactive
Cc1ccc(OP(=O)(Oc2ccc(C)cc2)Oc2ccc(C)cc2)cc1 (tested in a mixture with another compound) | – | inactive
O=S(=O)(c1ccccc1)c1ccccc1 | – | inactive
CC(=O)/C=C/c1ccccc1 | – | inactive

Read-out: not listed separately
Experiment: BSK_4H_SRB: Viability Assessment in the BioMAP Diversity Plus: 4H Assay (AID 2283027);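 note: cells exposed to compound for 24 h before staining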;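 for AC50: curves fitted both ways versus DMSO so AC50 may be loss or gain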
Conditions: primary human endothelial cells (HUVEC)
How it was run: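 Cytotoxicity readout: sulforhodamine B (0.1%) staining of total protein after 10% TCA fixation, measured at 560 nm in human umbilical vein endothelium at 24 h. DMSO set the baseline; fitting was bidirectional.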

SMILES | AC50 | outcome
O=C1C(Cl)=C(Cl)C(=O)C(Cl)=C1Cl | 11.9 µM (active) | –
N#CCCCCC#N | – | inactive
CC(C)(c1cc(Cl)c(O)c(Cl)c1)c1cc(Cl)c(O)c(Cl)c1 | 29 µM (active) | –
COCC(=O)N(c1c(C)cccc1C)N1CCOC1=O | – | inactive
CC(C)CCCCCCCOP(=O)(Oc1ccccc1)Oc1ccccc1 | 20 µM (active) | –
C=CCN(CC=C)C(=O)C(Cl)Cl | – | inactive
c1ccc(Nc2ccc3ccccc3c2)cc1 | 32.5 µM (active) | –
Cc1ccc(OP(=O)(Oc2ccc(C)cc2)Oc2ccc(C)cc2)cc1 (tested in a mixture with another compound) | – | inactive
O=S(=O)(c1ccccc1)c1ccccc1 | – | inactive
CC(=O)/C=C/c1ccccc1 | – | inactive

Read-out: not listed separately
Experiment: BSK_BE3C_SRB: Viability Assessment in the BioMAP Diversity Plus: BE3C Assay (AID 2283028);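 note: measured 24 h after chemical dosing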;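 for AC50: fitted both ways so AC50 may mark signal gain or loss versus DMSO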
Conditions: primary human bronchial epithelial cells
How it was run: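 Cytotoxicity read-out: SRB (0.1%) staining of TCA-fixed (10%) human lung bronchial epithelial cells, absorbance 560 nm, 24 h post-dosing. Curves fitted both directions relative to DMSO.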

SMILES | outcome | AC50
O=C1C(Cl)=C(Cl)C(=O)C(Cl)=C1Cl | inactive | –
N#CCCCCC#N | inactive | –
CC(C)(c1cc(Cl)c(O)c(Cl)c1)c1cc(Cl)c(O)c(Cl)c1 | – | 6.38 µM (active)
COCC(=O)N(c1c(C)cccc1C)N1CCOC1=O | inactive | –
CC(C)CCCCCCCOP(=O)(Oc1ccccc1)Oc1ccccc1 | – | 32.6 µM (active)
C=CCN(CC=C)C(=O)C(Cl)Cl | inactive | –
c1ccc(Nc2ccc3ccccc3c2)cc1 | – | 30 µM (active)
Cc1ccc(OP(=O)(Oc2ccc(C)cc2)Oc2ccc(C)cc2)cc1 (tested in a mixture with another compound) | inactive | –
O=S(=O)(c1ccccc1)c1ccccc1 | inactive | –
CC(=O)/C=C/c1ccccc1 | inactive | –

Read-out: Urokinase-type plasminogen activator receptor (uPAR), PLAUR (gene 5329)
Experiment: BSK_4H_uPAR: BioMAP Diversity Plus: 4H Assay for Urokinase-type plasminogen activator receptor (uPAR) Biomarker Activity (AID 2283030)
Conditions: primary human endothelial cells (HUVEC); actives raise or lower the signal
How it was run: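 uPAR level read by ELISA on HUVEC cultures (BioMAP 4H) 24 h post-dosing, analyzed for gain or loss relative to DMSO. Parallel SRB staining assessed overt cytotoxicity.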

SMILES | AC50 | outcome
O=C1C(Cl)=C(Cl)C(=O)C(Cl)=C1Cl | 31.9 µM (active) | –
N#CCCCCC#N | – | inactive
CC(C)(c1cc(Cl)c(O)c(Cl)c1)c1cc(Cl)c(O)c(Cl)c1 | 30.2 µM (active) | –
COCC(=O)N(c1c(C)cccc1C)N1CCOC1=O | – | inactive
CC(C)CCCCCCCOP(=O)(Oc1ccccc1)Oc1ccccc1 | 29.1 µM (active) | –
C=CCN(CC=C)C(=O)C(Cl)Cl | – | inactive
c1ccc(Nc2ccc3ccccc3c2)cc1 | 31.3 µM (active) | –
Cc1ccc(OP(=O)(Oc2ccc(C)cc2)Oc2ccc(C)cc2)cc1 (tested in a mixture with another compound) | – | inactive
O=S(=O)(c1ccccc1)c1ccccc1 | – | inactive
CC(=O)/C=C/c1ccccc1 | – | inactive

Read-out: Vascular endothelial growth factor receptor 2 (Homo sapiens) (UniProt P35968)
Experiment: BSK_4H_VEGFRII: BioMAP Diversity Plus: 4H Assay for Vascular endothelial growth factor receptor 2 (VEGFR2) Biomarker Activity (AID 2283031);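 for AC50: cell-surface VEGFR2 protein level quantified by ELISA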
Conditions: primary human endothelial cells (HUVEC); actives raise or lower the signal
How it was run: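 Measured by ELISA after 24 h of compound treatment: VEGFR2 on primary human umbilical vein endothelial cells, fitted in both directions relative to DMSO. Parallel cultures received SRB staining (560 nm) for overt cytotoxicity.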

SMILES | AC50 | outcome
O=C1C(Cl)=C(Cl)C(=O)C(Cl)=C1Cl | 34.3 µM (active) | –
N#CCCCCC#N | – | inactive
CC(C)(c1cc(Cl)c(O)c(Cl)c1)c1cc(Cl)c(O)c(Cl)c1 | 6.9 µM (active) | –
COCC(=O)N(c1c(C)cccc1C)N1CCOC1=O | – | inactive
CC(C)CCCCCCCOP(=O)(Oc1ccccc1)Oc1ccccc1 | 10.9 µM (active) | –
C=CCN(CC=C)C(=O)C(Cl)Cl | – | inactive
c1ccc(Nc2ccc3ccccc3c2)cc1 | – | inactive
Cc1ccc(OP(=O)(Oc2ccc(C)cc2)Oc2ccc(C)cc2)cc1 (tested in a mixture with another compound) | – | inactive
O=S(=O)(c1ccccc1)c1ccccc1 | – | inactive
CC(=O)/C=C/c1ccccc1 | – | inactive

Read-out: Human Leukocyte Antigen - DR isotype (HLADR), HLA-DRA (gene 3122)
Experiment: BSK_BE3C_HLADR: BioMAP Diversity Plus: BE3C Assay for Human Leukocyte Antigen - DR isotype (HLADR) Biomarker Activity (AID 2283032)
Conditions: primary human bronchial epithelial cells; actives raise or lower the signal
How it was run: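 Primary human bronchial epithelial cells (BE3C); 24 h chemical exposure; HLA-DR by ELISA; bidirectional curve fit vs DMSO baseline.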

SMILES | outcome | AC50
N#CCCCCC#N | inactive | –
CC(C)(c1cc(Cl)c(O)c(Cl)c1)c1cc(Cl)c(O)c(Cl)c1 | – | 9.27 µM (active)
COCC(=O)N(c1c(C)cccc1C)N1CCOC1=O | inactive | –
CC(C)CCCCCCCOP(=O)(Oc1ccccc1)Oc1ccccc1 | – | 13.9 µM (active)
C=CCN(CC=C)C(=O)C(Cl)Cl | inactive | –
c1ccc(Nc2ccc3ccccc3c2)cc1 | – | 20 µM (active)
Cc1ccc(OP(=O)(Oc2ccc(C)cc2)Oc2ccc(C)cc2)cc1 (tested in a mixture with another compound) | inactive | –
O=S(=O)(c1ccccc1)c1ccccc1 | inactive | –
CC(=O)/C=C/c1ccccc1 | – | 3.97 µM (active)

Read-out: Vascular cell adhesion molecule 1 (VCAM1), VCAM1 (gene 7412)
Experiment: BSK_4H_VCAM1: BioMAP Diversity Plus: 4H Assay for Vascular cell adhesion molecule 1 (VCAM1) Biomarker Activity (AID 2283033);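 for outcome: cell-surface VCAM-1 protein measured by ELISA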
Conditions: primary human endothelial cells (HUVEC); actives raise or lower the signal
How it was run: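 HUVEC, 24 h post-dose; VCAM-1 by ELISA. Bidirectional curve fit vs DMSO baseline. Parallel SRB total-protein stain (0.1% SRB after 10% TCA fixation, 560 nm) for cytotoxicity.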

SMILES | AC50 | outcome
O=C1C(Cl)=C(Cl)C(=O)C(Cl)=C1Cl | 13.5 µM (active) | –
N#CCCCCC#N | – | inactive
CC(C)(c1cc(Cl)c(O)c(Cl)c1)c1cc(Cl)c(O)c(Cl)c1 | 30.1 µM (active) | –
COCC(=O)N(c1c(C)cccc1C)N1CCOC1=O | – | inactive
CC(C)CCCCCCCOP(=O)(Oc1ccccc1)Oc1ccccc1 | 25.1 µM (active) | –
C=CCN(CC=C)C(=O)C(Cl)Cl | – | inactive
c1ccc(Nc2ccc3ccccc3c2)cc1 | 29.5 µM (active) | –
Cc1ccc(OP(=O)(Oc2ccc(C)cc2)Oc2ccc(C)cc2)cc1 (tested in a mixture with another compound) | – | inactive
O=S(=O)(c1ccccc1)c1ccccc1 | – | inactive
CC(=O)/C=C/c1ccccc1 | – | inactive
